Cruzain noTriton: blocks cruzain activity in detergent-free assay; AID 1476; Potency, µM, inactives show max response, negative = inhibition, actives largely listed as inhibitors; actives 2.3% (n = 200,000); purified cruzain, Z-FR-AMC fluorescence, no detergent;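 note: plate controls were enzyme without inhibitor for no effect and buffer without enzyme for full effect; nearly all actives have a fitted effect of over 40% in size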
Target sequence (P25779 123-467 limits assumed): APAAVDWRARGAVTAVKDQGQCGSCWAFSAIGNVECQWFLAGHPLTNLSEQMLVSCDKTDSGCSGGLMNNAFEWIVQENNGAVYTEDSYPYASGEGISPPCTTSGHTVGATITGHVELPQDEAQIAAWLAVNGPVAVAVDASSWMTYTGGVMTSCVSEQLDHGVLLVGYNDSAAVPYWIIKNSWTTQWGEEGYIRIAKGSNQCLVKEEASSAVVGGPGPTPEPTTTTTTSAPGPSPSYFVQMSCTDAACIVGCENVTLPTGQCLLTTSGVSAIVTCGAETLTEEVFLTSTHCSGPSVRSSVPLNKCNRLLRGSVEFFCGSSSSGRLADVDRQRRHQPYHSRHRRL
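Detergent-free condition (0.00005% Triton X-100) in acetate buffer pH 5.5 with DTT. 1.5 nM enzyme and compound were pre-mixed 15 min, then 2 uM Z-FR-AMC substrate added; reaction progress from fluorescence change between first and third reads (60 s).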
Cruzain inh Det: cruzain (T. cruzi) inhibition with detergent; P25779; purified cruzain, Z-FR-AMC fluorescence, 0.01% Triton; Potency, µM, inactives show max response, negative = inhibition, actives largely listed as inhibitors; actives 0.43% (n = 200,000);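 note: plate controls were neutral wells for no effect and buffer without enzyme for full effect; nearly all actives have a fitted effect of over 40% in size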
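Cruzain (1.5 nM) preincubated 15 min at RT with compound in 100 mM sodium acetate pH 5.5, 5 mM DTT, 0.01% Triton X-100. Reaction started with 2 uM Z-FR-AMC; AMC fluorescence (ex 360/em 450 nm) change over 60 s gave rate.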
* = called active by the depositor; ? = inconclusive. The list is not random: actives were taken first. Their share in the collection is about 2.5%. Calls come from the whole dose curve; as a rule, active = well fitted curve in the direction sought with a large enough effect; inconclusive = small, poorly fitted or top-dose-only effect, or another doubt; inactive = no such curve, though single readings can be large; an effect the other way counts as inactive or inconclusive. Potency is the fitted concentration of half-maximal effect.

SMILES	Cruzain noTriton	Cruzain inh Det
Cc1[nH]c2c(Cl)cccc2c1CCN	4.9%	4.7%
Cc1ccc2nc(-c3ccc(SCC(=O)Nc4ccc5c(c4)OCCO5)nc3)[nH]c2c1	-8.3%	-5.5%
CNC(=S)N1N=C(c2ccc(C)cc2)CC1c1ccc(Br)cc1 (stereo unspecified)	2.51µM*	-1.7%
O=C(COC(=O)[C@H](Cc1ccccc1)NC(=O)c1cccs1)Nc1c(Cl)cccc1Cl	25.1µM*	15.8µM*
Cc1ccc(-n2c(SCC(=O)Nc3ccc4c(c3)OCCO4)nc3c([nH]c4ccccc43)c2=O)cc1	25.1µM*	-7.1%
COc1ccc(Cn2c(C(=O)O)c(CNCCc3cccs3)c3ccc(C)cc32)cc1	9.7%	-5.4%
O=C(Nc1cccc(C(F)(F)F)c1)c1ccc2nc(-c3ccco3)c(-c3ccco3)nc2c1	?	14.1µM*
O=C1OC(c2ccccc2)=N/C1=C\N1CCCCC1	-7.2%	-7.3%
CCOc1ccc(-c2oc3cc(Cl)ccc3c(=O)c2O)cc1OC	4.4%	-1.3%
COc1ccccc1OCC(=O)Nc1cc(-c2ccc(C)cc2)no1	-6.5%	-8.1%
COc1ccc(C2C(C#N)=C(N)Nc3nc4ccccc4n32)cc1 (stereo unspecified)	?	1.1%
COc1cccc(NC(=O)CSc2nc3c([nH]c4ccccc43)c(=O)n2-c2cc(C)cc(C)c2)c1	15.8µM*	0.9%
CCc1cc2ccccc2nc1SCC(=O)Nc1cc(C)on1	-7.9%	1.3%
COc1ccc(C(C(=O)NC2CCCCC2)N(C(=O)c2sc(C)nc2C)c2ccc(OC)cc2)cc1 (stereo unspecified)	?	3.3%
O=C(Nc1cccc(NC(=O)c2ccc(-c3ccc(Br)cc3)o2)c1)c1ccco1	31.6µM*	-7.0%
COc1cc2c(cc1NC(=O)CSc1ccccc1)oc1ccccc12	-3.3%	-7.5%
Cc1ccc(N/N=C/c2ccc3c(c2)OCCO3)cc1Cl	20µM*	2.8%
O=C(NCc1ccccn1)c1ccc([N+](=O)[O-])cc1	-9.1%	-1.8%
COc1ccc2[nH]cc(CCNc3ncnc4ccc(-c5cccnc5)cc34)c2c1	-13.8%	-3.7%
CCn1c(CC2C(=O)N(C)c3ccccc32)nc2ccccc2c1=O (stereo unspecified)	-1.5%	-1.0%
CC(C)(C)OC(=O)N1CCC(c2c(C(=O)NCc3ccccn3)cnn2-c2ccccc2)CC1	6.1%	-0.3%
CCOc1ccccc1CNC(=O)c1ccc(CS(=O)Cc2cccc(Cl)c2)o1 (stereo unspecified)	17.1%	-5.5%
CCOC(=O)c1cc(S(=O)(=O)N2CCN(c3cc(C)ccc3C)CC2)[nH]n1	12.0%	-11.2%
Cc1ccc(-c2nnc3ccccc3c2C(=O)Nc2ccc(F)cc2)cc1	-9.6%	-0.7%
N#Cc1c(NC(=S)NC(=O)c2ccccc2)sc2c1CCCC2	-23.7%	-3.2%
SMILES	Cruzain noTriton	Cruzain inh Det
N#Cc1sc2nc(-c3ccccc3)cc(-c3ccco3)c2c1N	-14.7%	-13.5%
O=c1oc(-c2cccs2)nc2sc3c(c12)CCCC3	?	3.4%
COc1cccc(/C=C2\N=C(c3c(-c4ccccc4)noc3C)OC2=O)c1OC	8.9%	-6.6%
Cc1c(Cl)cccc1N=c1c([N+](=O)[O-])nn(-c2ccccc2)n1O	20µM*	1.8%
C=CCn1c(=O)c2ccccc2n2c(SCC(=O)NCCc3ccccc3)nnc12	-8.7%	-0.2%
CC1=C(C(=O)Nc2ccccc2)C(c2ccccc2C)n2ncc(C(=O)Nc3ccccc3)c2N1 (stereo unspecified)	-9.0%	-8.4%
C=CCn1c(=O)c2ccccc2n2c(SCC(=O)c3ccccc3)nnc12	15.8µM*	-1.1%
CCC(=O)Nc1ccc(-c2csc(NNC(C)=O)n2)cc1	-9.1%	-4.1%
Cc1ccc(Cc2nc3ccccc3nc2SCC(=O)NCc2ccccc2Cl)cc1	-18.5%	1.5%
Cc1ccc(NC(=O)C2CCCN(S(=O)(=O)c3cccc4cccnc34)C2)c(Br)c1 (stereo unspecified)	1.4%	0.4%
COc1cccc(/C=N/NC(=O)CSc2ccccc2C)c1O	-5.8%	-7.2%
Nc1sc2c(c1C(=O)c1ccccc1)CCCC2	-23.9%	-8.2%
Cn1nnnc1SCCCNCc1cc(Br)ccc1OCc1ccccc1F	7.4%	-3.9%
Cc1ccc(N2C(=O)CC(Sc3nc(-c4ccccc4)c4cc(Cl)ccc4n3)C2=O)c(C)c1 (stereo unspecified)	15.8µM*	-8.1%
Cc1c2cnn(CC(=O)NCC(C)c3ccccc3)c(=O)c2c(C)n1Cc1cccc(Cl)c1 (stereo unspecified)	2.8%	-4.3%
COc1cc2c(cc1NC(=O)c1cccc([N+](=O)[O-])c1)oc1ccccc12	15.8µM*	-1.3%

Screening data deposited in PubChem by National Center for Advancing Translational Sciences (NCATS).
